# Data as given in the supplement of paper PMC10849652.
# Targets with a hit are over-represented here; the source holds about 8,800 in all. About 0.5% of all pairs of compound and target were hits. Unmarked numbers belong to inactive results.
# Assays:
# Assay in all cases: log2 fold change, soluble protein after heating vs DMSO (PISA); higher = thermal stabilisation; K562 lysate, 10 uM; active = over 0.2 and 3.5 SD of the protein, either way, in both replicates (recomputed)
# [1] = compound: CS(=O)(=O)CCNCc1ccc(-c2ccc3ncnc(Nc4ccc(OCc5cccc(F)c5)c(Cl)c4)c3c2)o1 [lapatinib]
# Summary of the method: (§1)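 K562 pellets were dounce-homogenised in PBS pH 7.4 containing 1 mM MgCl2, and the crude extract, at 1 mg/mL protein, was exposed to 10 μM compound for 30 min. Aliquots were heated for 3 min across 48°C-58°C, pooled, brought to 0.5% NP-40 at 4°C and spun at 21,000xg for 90 min, with the supernatant taken as soluble protein. TMTpro 16plex LC-MS/MS with equalised channel sums quantified that protein. Values are log-two fold changes in thermal stability relative to solvent controls, taken from duplicates.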
# [2] = compound: CS(=O)(=O)N1CCN(Cc2cc3nc(-c4cccc5[nH]ncc45)nc(N4CCOCC4)c3s2)CC1 [pictilisib]
# Summary of the method: as §1
# [3] = compound: C[C@@H](Oc1cc(-c2cnn(C3CCNCC3)c2)cnc1N)c1c(Cl)ccc(F)c1Cl [crizotinib]
# Summary of the method: as §1
# [4] = compound: C[C@H](C1=CC=C(C=C1)C(=O)NC2=C3C=CNC3=NC=C2)N
# Summary of the method: as §1
# [5] = compound: C[C@H](Nc1ncnc2nc[nH]c12)c1cc2cccc(Cl)c2c(=O)n1-c1ccccc1 [duvelisib]
# Summary of the method: as §1
# [6] = compound: Cc1cc(Nc2cc(CN3CCOCC3)c3nc(C)c(Cc4ccc(Cl)cc4F)n3n2)n[nH]1 [gandotinib]
# Summary of the method: as §1
# [7] = compound: Cc1ccc(-n2nc(C(C)(C)C)cc2NC(=O)Nc2ccc(OCCN3CCOCC3)c3ccccc23)cc1 [doramapimod]
# Summary of the method: as §1
# [8] = compound: Cc1ccc(NC(=O)c2ccc(CN3CC[C@H](N(C)C)C3)c(C(F)(F)F)c2)cc1Nc1nccc(-c2cncnc2)n1 [bafetinib]
# Summary of the method: as §1
# [9] = compound: Cc1cccc(CC(=O)N2CCc3c2ccc(-c2cn(C)c4ncnc(N)c24)c3F)n1
# Summary of the method: as §1
# [10] = compound: Cc1cc(Nc2cc(N3CCN(C)CC3)nc(Sc3ccc(NC(=O)C4CC4)cc3)n2)n[nH]1 [tozasertib]
# Summary of the method: as §1
# Sequence of UniProt Q9NWR8 (Q9NWR8 whole entry, looked up): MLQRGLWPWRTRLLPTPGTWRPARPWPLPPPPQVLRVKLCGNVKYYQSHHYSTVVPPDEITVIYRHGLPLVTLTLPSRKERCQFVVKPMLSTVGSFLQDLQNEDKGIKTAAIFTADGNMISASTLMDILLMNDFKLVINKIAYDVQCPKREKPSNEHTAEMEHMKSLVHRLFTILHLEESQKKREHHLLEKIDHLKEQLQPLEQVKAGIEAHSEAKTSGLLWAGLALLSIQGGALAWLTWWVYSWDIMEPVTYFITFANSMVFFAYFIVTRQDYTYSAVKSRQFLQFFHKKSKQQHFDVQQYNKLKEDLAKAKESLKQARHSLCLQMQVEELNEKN
# Sequence of UniProt Q99661 (Q99661 whole entry, looked up): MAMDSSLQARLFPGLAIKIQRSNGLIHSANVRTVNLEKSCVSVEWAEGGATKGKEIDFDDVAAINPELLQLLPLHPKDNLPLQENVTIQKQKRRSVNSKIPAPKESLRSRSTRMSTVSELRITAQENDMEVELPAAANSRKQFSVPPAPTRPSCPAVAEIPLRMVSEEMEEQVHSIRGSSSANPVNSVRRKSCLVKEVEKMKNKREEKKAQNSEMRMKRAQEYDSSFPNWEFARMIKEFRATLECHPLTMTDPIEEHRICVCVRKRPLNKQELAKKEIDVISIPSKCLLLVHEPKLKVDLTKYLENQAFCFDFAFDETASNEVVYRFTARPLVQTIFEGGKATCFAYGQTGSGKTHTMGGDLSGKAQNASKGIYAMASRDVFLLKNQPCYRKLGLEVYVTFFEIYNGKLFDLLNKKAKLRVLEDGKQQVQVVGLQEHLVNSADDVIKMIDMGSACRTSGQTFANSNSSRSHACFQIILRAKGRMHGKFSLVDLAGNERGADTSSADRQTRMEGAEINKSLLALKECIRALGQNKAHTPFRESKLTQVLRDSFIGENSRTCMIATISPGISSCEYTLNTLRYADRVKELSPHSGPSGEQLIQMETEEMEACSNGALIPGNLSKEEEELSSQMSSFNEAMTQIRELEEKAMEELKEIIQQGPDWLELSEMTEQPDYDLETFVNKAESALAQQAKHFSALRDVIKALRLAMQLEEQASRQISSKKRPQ
# Sequence of UniProt Q8N5J2 (Q8N5J2 whole entry, looked up): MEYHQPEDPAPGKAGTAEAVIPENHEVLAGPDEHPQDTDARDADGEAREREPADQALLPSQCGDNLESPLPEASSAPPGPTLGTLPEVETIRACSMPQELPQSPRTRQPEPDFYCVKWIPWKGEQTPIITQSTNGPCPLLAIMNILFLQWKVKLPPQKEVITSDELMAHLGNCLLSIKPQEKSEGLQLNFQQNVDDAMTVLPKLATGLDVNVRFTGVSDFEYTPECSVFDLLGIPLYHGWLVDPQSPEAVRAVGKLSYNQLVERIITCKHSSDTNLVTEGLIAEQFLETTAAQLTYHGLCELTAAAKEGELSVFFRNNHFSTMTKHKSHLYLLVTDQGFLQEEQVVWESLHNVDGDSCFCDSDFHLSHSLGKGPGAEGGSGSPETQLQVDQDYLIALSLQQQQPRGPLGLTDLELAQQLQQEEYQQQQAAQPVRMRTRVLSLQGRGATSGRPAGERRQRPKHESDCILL
# Sequence of UniProt Q9H0B6 (Q9H0B6 whole entry, looked up): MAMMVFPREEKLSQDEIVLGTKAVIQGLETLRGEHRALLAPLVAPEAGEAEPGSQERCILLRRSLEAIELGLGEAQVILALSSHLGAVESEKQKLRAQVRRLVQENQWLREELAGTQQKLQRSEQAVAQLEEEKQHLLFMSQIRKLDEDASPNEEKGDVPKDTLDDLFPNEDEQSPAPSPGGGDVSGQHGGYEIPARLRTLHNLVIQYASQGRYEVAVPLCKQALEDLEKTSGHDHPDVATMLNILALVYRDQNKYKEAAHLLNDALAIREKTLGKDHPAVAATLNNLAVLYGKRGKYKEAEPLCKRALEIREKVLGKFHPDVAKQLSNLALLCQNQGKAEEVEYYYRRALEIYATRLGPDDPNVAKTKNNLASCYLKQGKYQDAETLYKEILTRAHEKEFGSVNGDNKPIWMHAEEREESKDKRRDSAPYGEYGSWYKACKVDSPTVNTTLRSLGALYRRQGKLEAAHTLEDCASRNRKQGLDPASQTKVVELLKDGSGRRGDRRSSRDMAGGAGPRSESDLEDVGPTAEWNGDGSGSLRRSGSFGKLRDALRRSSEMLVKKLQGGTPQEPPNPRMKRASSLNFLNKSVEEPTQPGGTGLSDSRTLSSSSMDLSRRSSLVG
# Sequence of UniProt Q93074 (Q93074 whole entry, looked up): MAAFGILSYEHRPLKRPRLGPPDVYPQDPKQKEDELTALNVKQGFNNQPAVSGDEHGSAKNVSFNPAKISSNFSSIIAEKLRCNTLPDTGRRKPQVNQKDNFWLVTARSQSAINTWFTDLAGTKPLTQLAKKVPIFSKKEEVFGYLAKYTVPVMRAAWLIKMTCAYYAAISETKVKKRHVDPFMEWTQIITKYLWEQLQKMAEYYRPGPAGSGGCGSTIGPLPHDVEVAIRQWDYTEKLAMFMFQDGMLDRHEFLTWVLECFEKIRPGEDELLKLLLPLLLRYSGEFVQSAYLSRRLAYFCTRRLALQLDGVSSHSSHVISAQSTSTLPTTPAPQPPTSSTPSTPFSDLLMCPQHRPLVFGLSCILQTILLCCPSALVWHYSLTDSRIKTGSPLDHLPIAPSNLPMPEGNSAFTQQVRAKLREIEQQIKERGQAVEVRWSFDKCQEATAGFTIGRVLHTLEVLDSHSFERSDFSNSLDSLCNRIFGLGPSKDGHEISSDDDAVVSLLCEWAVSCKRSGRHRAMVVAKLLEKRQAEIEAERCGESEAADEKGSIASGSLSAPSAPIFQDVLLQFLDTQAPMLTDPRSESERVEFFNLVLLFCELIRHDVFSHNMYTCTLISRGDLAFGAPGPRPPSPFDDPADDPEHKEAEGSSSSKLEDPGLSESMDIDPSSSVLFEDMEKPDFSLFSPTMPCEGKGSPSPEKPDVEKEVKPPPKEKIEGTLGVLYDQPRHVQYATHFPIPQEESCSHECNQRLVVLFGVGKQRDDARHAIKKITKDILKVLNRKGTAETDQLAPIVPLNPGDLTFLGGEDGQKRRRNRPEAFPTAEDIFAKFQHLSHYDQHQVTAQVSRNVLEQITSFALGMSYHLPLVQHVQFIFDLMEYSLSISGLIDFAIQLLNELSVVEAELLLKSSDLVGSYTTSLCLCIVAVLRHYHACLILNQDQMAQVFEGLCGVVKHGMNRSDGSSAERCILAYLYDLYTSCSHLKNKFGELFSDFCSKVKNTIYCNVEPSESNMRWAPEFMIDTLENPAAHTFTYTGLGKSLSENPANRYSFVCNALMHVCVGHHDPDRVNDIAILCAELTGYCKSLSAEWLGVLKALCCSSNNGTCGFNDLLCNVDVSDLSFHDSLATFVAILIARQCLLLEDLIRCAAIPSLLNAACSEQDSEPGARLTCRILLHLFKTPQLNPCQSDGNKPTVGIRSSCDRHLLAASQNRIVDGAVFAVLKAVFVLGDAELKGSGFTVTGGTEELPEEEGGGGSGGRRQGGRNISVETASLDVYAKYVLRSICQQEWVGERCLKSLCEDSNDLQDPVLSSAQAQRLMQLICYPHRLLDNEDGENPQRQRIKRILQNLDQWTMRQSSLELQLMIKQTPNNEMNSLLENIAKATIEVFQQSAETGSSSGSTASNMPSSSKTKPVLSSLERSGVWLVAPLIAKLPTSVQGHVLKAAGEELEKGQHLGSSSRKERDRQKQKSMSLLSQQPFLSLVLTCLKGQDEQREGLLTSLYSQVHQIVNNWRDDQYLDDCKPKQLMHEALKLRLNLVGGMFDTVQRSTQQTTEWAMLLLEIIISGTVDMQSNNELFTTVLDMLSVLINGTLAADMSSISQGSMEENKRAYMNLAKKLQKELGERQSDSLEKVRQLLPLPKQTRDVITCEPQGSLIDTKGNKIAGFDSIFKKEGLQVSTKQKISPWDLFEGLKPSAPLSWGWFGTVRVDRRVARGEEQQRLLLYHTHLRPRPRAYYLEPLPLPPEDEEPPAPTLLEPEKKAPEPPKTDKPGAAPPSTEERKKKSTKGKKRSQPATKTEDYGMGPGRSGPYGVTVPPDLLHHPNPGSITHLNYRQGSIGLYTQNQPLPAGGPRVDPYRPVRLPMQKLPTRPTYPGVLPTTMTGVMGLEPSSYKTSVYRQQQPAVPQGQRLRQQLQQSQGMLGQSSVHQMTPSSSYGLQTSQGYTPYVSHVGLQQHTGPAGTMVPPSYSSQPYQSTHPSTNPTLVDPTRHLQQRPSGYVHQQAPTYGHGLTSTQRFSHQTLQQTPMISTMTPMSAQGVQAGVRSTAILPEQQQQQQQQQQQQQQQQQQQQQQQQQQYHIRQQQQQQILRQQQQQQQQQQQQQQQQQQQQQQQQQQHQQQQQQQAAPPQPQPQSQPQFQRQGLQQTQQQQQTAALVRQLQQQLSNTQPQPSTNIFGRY
# Sequence of UniProt P07948 (P07948 whole entry, looked up): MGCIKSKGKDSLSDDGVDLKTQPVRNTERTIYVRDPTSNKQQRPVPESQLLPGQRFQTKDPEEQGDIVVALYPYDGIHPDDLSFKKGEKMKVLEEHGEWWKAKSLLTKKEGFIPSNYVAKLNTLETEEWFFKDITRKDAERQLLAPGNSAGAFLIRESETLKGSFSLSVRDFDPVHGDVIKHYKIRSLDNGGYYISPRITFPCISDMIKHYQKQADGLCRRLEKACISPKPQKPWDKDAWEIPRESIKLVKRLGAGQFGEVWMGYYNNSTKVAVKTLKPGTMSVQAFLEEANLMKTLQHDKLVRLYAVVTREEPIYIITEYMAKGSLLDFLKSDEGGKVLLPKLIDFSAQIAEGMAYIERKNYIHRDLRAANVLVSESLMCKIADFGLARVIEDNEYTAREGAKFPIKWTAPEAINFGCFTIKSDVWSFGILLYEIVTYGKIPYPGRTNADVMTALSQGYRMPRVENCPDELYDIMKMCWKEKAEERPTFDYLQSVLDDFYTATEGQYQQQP
# Sequence of UniProt O15243 (O15243 whole entry, looked up): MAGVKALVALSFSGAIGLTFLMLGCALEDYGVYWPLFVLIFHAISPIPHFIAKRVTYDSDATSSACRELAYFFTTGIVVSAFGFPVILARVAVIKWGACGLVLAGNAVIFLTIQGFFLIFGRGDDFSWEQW
Target,log2 fold change [1],log2 fold change [2],log2 fold change [3],log2 fold change [4],log2 fold change [5],log2 fold change [6],log2 fold change [7],log2 fold change [8],log2 fold change [9],log2 fold change [10]
MME (UniProt P08473),0.025,-0.024,0.037,0.037,0.066,-0.002,0.002,0.058,0.048,–
LZTR1 (UniProt Q8N653),0.177,-0.031,-0.092,0.135,-0.033,-0.121,0.083,0.005,0.026,-0.023
MCUB (UniProt Q9NWR8),0.044,0.088,-0.17,0.187,-0.018,-0.347,0.05,-0.045,-0.016,–
MED12 isoform 2 (UniProt Q93074),0.009,0.017,-0.017,0.002,0,-0.072,0.011,-0.012,-0.011,-0.033
LEPROT (UniProt O15243),-0.058,0,-0.069,-0.019,–,0.054,0,-0.067,0.056,-0.116
LPIN1 isoform 7 (UniProt Q14693),-0.052,-0.082,-0.035,-0.069,-0.097,-0.005,0.013,-0.04,0.097,0.012
MAP4 isoform 5 (UniProt P27816),-0.089,-0.008,-0.034,–,0.159,–,-0.061,0.081,–,0.008
MINDY1 isoform 3 (UniProt Q8N5J2),-0.002,0,-0.045,–,0.051,–,0.051,-0.11,–,-0.036
KLC2 (UniProt Q9H0B6),-0.012,-0.057,-0.047,0.025,-0.031,-0.145,0.065,-0.043,0.074,0.012
MPP1 (UniProt Q00013),0.006,0.016,0.001,-0.006,0.012,-0.008,0.006,-0.015,0.001,0.017
KIF2C (UniProt Q99661),0.002,-0.003,-0.007,0.004,0.011,-0.051,0.022,0.004,-0.002,-0.008
LYN (UniProt P07948),-0.184,-0.036,0.093,-0.079,-0.042,0.551,0.026,0.763 (active),-0.005,0.11
MAP2K5 (UniProt Q13163),0.038,-0.021,-0.109,0.013,0.152,-0.089,-0.017,-0.436,0.105,–
MED14 (UniProt O60244),-0.032,-0.006,-0.016,-0.058,-0.033,-0.016,-0.028,-0.036,0.037,0.046
MCMBP isoform 2 (UniProt Q9BTE3),0.154,-0.179,0.14,–,-0.03,–,-0.092,0.235,–,0.013
MANEA (UniProt Q5SRI9),-0.01,0.008,-0.023,-0.464 (active),0.036,0.365 (active),0.034,0.007,0.278,0.035
